This note sets out measurements from PubChem BioAssay.

Structures are written as SMILES.

For assay [1], the target named is Tumor necrosis factor receptor superfamily member 10B (Homo sapiens) (UniProt O14763). Description: viability loss of caspase-8 NB7 cells with TRAIL – with/without TRAIL, luminescence panel, confirmation (AID 651596). Particulars: NB7 neuroblastoma + caspase-8, TRAIL sensitization, NB7 Caspase-8, with TRAIL, mean of runs, at 10 µM, stronger effect = higher value.
Assay in assay [2]: as above
The settings on record: NB7 neuroblastoma + caspase-8, without TRAIL, NB7 Caspase-8, without TRAIL, mean of runs, at 10 µM.

Sequence of Tumor necrosis factor receptor superfamily member 10B (Homo sapiens) (O14763 whole entry, looked up): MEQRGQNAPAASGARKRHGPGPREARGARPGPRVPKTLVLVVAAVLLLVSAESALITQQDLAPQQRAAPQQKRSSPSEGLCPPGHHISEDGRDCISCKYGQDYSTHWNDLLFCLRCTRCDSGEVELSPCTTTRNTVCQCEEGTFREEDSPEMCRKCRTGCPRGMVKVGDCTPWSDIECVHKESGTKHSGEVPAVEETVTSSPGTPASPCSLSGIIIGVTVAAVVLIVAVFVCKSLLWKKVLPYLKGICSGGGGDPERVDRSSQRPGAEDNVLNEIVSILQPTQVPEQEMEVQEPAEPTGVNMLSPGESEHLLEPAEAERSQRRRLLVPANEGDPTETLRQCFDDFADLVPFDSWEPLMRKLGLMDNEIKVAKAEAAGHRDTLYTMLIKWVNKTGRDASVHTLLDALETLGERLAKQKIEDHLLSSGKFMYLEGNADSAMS

With `N#Cc1ccccc1NC(=O)COC(=O)/C=C/c1cn(-c2ccccc2)nc1-c1ccc(Cl)cc1`, the activity was 39.5% in assay [1] and 80.4% in assay [2].

Regarding `C=C(C)c1nc(Oc2ccccc2)nc(Oc2ccccc2)n1`, the activity in assay [1] was 77%; in assay [2], 77.6%.

In the case of `COCCOCCn1c(/C=C/c2ccccc2)nc2ccccc21`, the activity in assay [1] was determined as 65.4%; in assay [2] it was 77.1%.

As for `O=C(c1ccncc1)N1CCN(c2cc(-c3ccccc3)nc3cc(-c4cccc(Cl)c4)nn23)CC1`, the activity was -0.725% in assay [1] and -15.8% in assay [2].

For the compound `COc1ccc2nc(Nc3ccccc3OC)sc2c1`, the activity was 68.3% in assay [1] and 59.2% in assay [2].

Take `Cc1nnc(NC(=O)c2ccc(S(=O)(=O)C(F)F)cc2)s1`: the values for the activity in assay [1] and in assay [2] were 43.1% and 42.9%, respectively.

As for `CCC(=O)Nc1cccc(-c2ccc(N3CCCCC3)nn2)c1`, the activity in assay [1] was 85.5%; in assay [2] it was 84.5%.

For the compound `Nc1nc(N)c2cc(Sc3ccc4ccccc4c3)ccc2n1`, the activity was found to be 61% in assay [1] and 73.9% in assay [2].

Turning to `O=C(CCl)N(c1ccccc1)c1ccccc1`, the figures for the activity in assay [1] and in assay [2] were 99.2% and 99%, respectively.

`O=C(CNC(=O)c1ccccc1F)N/N=C/c1cc(Br)ccc1OC(=O)/C=C/c1ccco1`: the results for the activity in assay [1] and in assay [2] were 3.4% and 20.8%, respectively.

With `CCCc1ccc(-c2cc(C(=O)Nc3ccc([N+](=O)[O-])cn3)c3ccccc3n2)cc1`, the activity in assay [1] turned out to be 43.2%; in assay [2], 33.6%.

Regarding `O=C(Nc1nc2ccccc2[nH]1)c1ccc(Cl)cc1`, the activity in assay [1] is 94.4%; in assay [2], 94.1%.

For `CC(C)(C)c1ccc2c(c1)OC(C(=O)N/N=C\c1ccc[nH]1)CO2` (stereo unspecified), the activity turned out to be 26.6% in assay [1] and 43.6% in assay [2].

In the case of `Nc1nnnn1/N=C/C(Br)=C/c1ccccc1`, the activity was found to be 68.6% in assay [1] and 88.8% in assay [2].

For `CN(C)CCCn1cnc2c(c1=N)C(c1ccccc1)c1ccc3ccccc3c1O2` (stereo unspecified), the activity in assay [1] turned out to be 88.5%; in assay [2], 93.6%.

On to `COc1cc(SC)ccc1C(=O)Nc1nccs1`, for which the values for the activity in assay [1] and in assay [2] were 83.3% and 84.3%, respectively.

On to `O=C(C[C@H]1C/C=C\C[C@H](NC(=O)OCC2c3ccccc3-c3ccccc32)C(=O)OC[C@H](Cc2ccccc2)NC1=O)N[C@H](CO)Cc1ccccc1`, for which the activity in assay [1] was 11.8%; in assay [2], -2.65%.

For the compound `COc1cccc(N2C(N)=NC(N)=NC2(C)C)c1`, the activity in assay [1] was determined as 79.7%; in assay [2], 85%.

Consider `O=C(CCl)Nc1ccc(Oc2cnc3ccccc3n2)cc1`, for which the activity in assay [1] amounted to 97.6%; in assay [2], 98.5%.

`Cc1ccc(C(=O)Nc2nc3ccccc3c(=O)s2)cc1`: the activity in assay [1] was determined as 80.8%; in assay [2], 80%.

As to `O=C(/C=C/c1cccnc1)/C=C/c1cccnc1`, the activity in assay [1] is 91.5%; in assay [2], 69.7%.

As to `CC(=C/c1ccccc1)/C=N/NC(=O)c1cccs1`, the activity in assay [1] came out at 56%; in assay [2] it was 51.2%.

With `Cc1ccsc1C(=O)Nc1ccc2c(c1)OCCO2`, the values for the activity in assay [1] and in assay [2] were 53.2% and 45.1%, respectively.

For the compound `COc1ccc(C(C(=O)NC2CCCCC2)N(C(=O)CCl)c2ccc(Cl)cc2)cc1` (stereo unspecified), the activity came out at 98.4% in assay [1] and 98.9% in assay [2].

Turning to `NC(N)=Nc1ccc(C=C2C=Cc3ccccc32)cc1`, the activity turned out to be 96.6% in assay [1] and 68.5% in assay [2].

Turning to `Cc1ccc(N2Cc3ccccc3C2=O)cc1`, the activity came out at 64.7% in assay [1] and 59.3% in assay [2].

For the compound `CC(=O)Nc1sc(C)c(C)c1C(=O)OCC(=O)N(CC(C)C)c1c(N)n(Cc2ccccc2)c(=O)[nH]c1=O`, the activity in assay [1] was found to be 97.5%; in assay [2], 98.9%.

Consider `O=C(Nc1ccc(N2CCCCC2)cc1)c1ccccc1`, for which the activity came out at 69.6% in assay [1] and 58.5% in assay [2].

With `NC(c1csc(NC(=O)Nc2cccc(C(F)(F)F)c2)n1)C1CCCCC1` (stereo unspecified), the activity in assay [1] was determined as 56.4%; in assay [2], 94.9%.

Take `Cc1ccc(C(=O)Oc2ccc(C(=O)COC(=O)c3cnccn3)cc2)cc1`: the activity in assay [1] was found to be 19.9%; in assay [2], 31.6%.

Take `Cc1cccc(-n2ncc3c(N4CCCC4)ncnc32)c1`: the activity in assay [1] is 75.4%; in assay [2], 73.6%.

On to `COc1cccc(-c2cc3nc(-c4ccccc4)cc(N4CCN(C(=O)c5ccoc5)CC4)n3n2)c1`, for which the activity in assay [1] turned out to be 82%; in assay [2], 73.8%.

With `O=c1[nH]c(/C(=N\O)c2ccccc2)no1`, the activity in assay [1] is 88.8%; in assay [2] it was 89.6%.

`COc1ccc(C(=O)NNC(=S)NC(=O)/C=C/c2cccs2)cc1`: the results for the activity in assay [1] and in assay [2] were 36.2% and 42.2%, respectively.

Regarding `COC(=O)C1=C(C(=O)OC)[C@@H]2N(Cc3ccccc3)c3ccccc3[C@@]23C[C@@H](C(=O)OC)N(C(=O)c2cccs2)C3=N1`, the activity is 17.8% in assay [1] and -45.8% in assay [2].

In the case of `CCCCCN=Cc1c(C)[nH]n(-c2nc3ccccc3s2)c1=O`, the activity turned out to be 95.5% in assay [1] and 95.9% in assay [2].

Consider `Cc1cccc(-n2ncc3c(NC4CCCCC4)ncnc32)c1`, for which the values for the activity in assay [1] and in assay [2] were 66.7% and 54.5%, respectively.

For the compound `Nc1nc2ccccc2n1C(=O)c1ccccc1`, the activity in assay [1] was 87.9%; in assay [2], 85.9%.

With `CCOC(=O)c1cccc(NC(=O)/C=C/c2ccc3c(c2)OCO3)c1`, the activity came out at 78.9% in assay [1] and 78.7% in assay [2].

With `CCOC(=O)c1c(C)nc2c3ccccc3ccn12`, the results for the activity in assay [1] and in assay [2] were 51.9% and 58.9%, respectively.

Take `COC(=O)c1c(NC(=O)c2nc3ccccc3s2)sc2c1CC(C)(C)NC2(C)C`: the activity in assay [1] stood at 87.8%; in assay [2], 98.3%.

On to `O=c1/c(=C/c2ccccn2)sc2nc3ccccc3n12`, for which the activity in assay [1] worked out at 60%; in assay [2], 14.9%.

On to `NC(=O)c1ccsc1NC(=O)c1coc2ccccc2c1=O`, for which the activity in assay [1] is 36.1%; in assay [2] it was 33.8%.
